MITF primary: inhibitors of human MITF; O75030; AlphaScreen MITF homodimerization, bead proximity signal; hit rate 0.91% among 650,000; inhibition, % at 2.6 µM; in the data active = inhibition above about 50%;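 note: 0% = vehicle wells with protein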
GPR151 activ: human GPR151 activation; activation, % at 11.2 µM; PathHunter beta-arrestin GPR151 cells, luminescence; Q8TDV0; hit rate 1% among 650,000; in the data active = activation above about 4.9%;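 note: 0% = median of compound wells and 100% = cells with positive control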
FBW7 activator: activators of human E3 ligase FBW7 | AlphaScreen FBW7–phospho-cyclin E peptide binding, activator screen | normalized activity (activation), % at 26.1 µM | hit rate 0.13% among 650,000 | AID 1259310; in the data active = normalized activity above about 1.9%;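 note: purified mutant Fbw7 with reduced substrate affinity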
TEAD-YAP inh: TEAD-YAP interaction inhibition | inhibition, % at 9.12 µM | HEK-TIYL cells, TEAD-Gal4/YAP UAS-luciferase luminescence | hit rate 1.4% among 640,000 | AID 1259422; in the data active = inhibition above about 32%;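 note: 0% = median of test compound wells and 100% = reference inhibitor wells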
GPR151 confirm: confirmation of human GPR151 activators; shares compounds with GPR151 activ; GPR151 PathHunter beta-arrestin cells, luminescence, 90 min; % of EA-reagent control over plate median; activation, % at 11.2 µM; 6,700 tested, under 10 active; AID 1508609;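 active = mean percent activation across replicates above the confirmation screen cutoff of 4.91%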
GPR119 ag: activates human GPR119 in a GPR151 counter-screen; shares compounds with GPR151 activ; GPR119 PathHunter beta-arrestin cells, luminescence, 90 min; 0 = compound-well median, 100 = enzyme-acceptor control; activation, % at 11.2 µM; hit rate 0.3% among 6,700; AID 1508611;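 active = mean percent activation in the counterscreen above 29.09%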;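 note: counterscreen on off-target GPR119 to flag nonselective hits from the GPR151 activator screen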
Target sequence (Q8TDV5 whole entry, looked up): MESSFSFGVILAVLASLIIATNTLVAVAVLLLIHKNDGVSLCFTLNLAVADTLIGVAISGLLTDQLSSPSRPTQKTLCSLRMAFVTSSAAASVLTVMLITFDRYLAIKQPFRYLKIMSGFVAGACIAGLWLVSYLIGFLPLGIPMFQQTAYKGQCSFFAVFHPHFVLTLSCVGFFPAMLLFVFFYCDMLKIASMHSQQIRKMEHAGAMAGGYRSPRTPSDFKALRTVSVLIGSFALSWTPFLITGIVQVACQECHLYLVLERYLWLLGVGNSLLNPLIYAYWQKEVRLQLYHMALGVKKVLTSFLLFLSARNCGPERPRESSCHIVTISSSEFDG
* = called active by the depositor; nt = no result given; ! = repeats disagree. Hits are enriched below; roughly 3.5% of the tested compounds scored in any of these assays.

SMILES | MITF primary | GPR151 activ | FBW7 activator | TEAD-YAP inh | GPR151 confirm | GPR119 ag
O=C(c1nc2sccn2c1CNCCc1cccnc1)N1CCCC1 | 0 | 12* | 0 | 7 | 0 | 7
COc1cc(C(=O)N2CCN(Cc3cccc(Oc4ccccc4)c3)CC2)cc(OC)c1OC | 29 | 0 | 0 | 6 | nt | nt
Cc1ccc(N2C(c3ccc(N(C)C)cc3)C(=O)C2N2C(=O)c3ccccc3C2=O)cc1 (configuration not stated) | 23 | 8.4* | 1 | -1 | 0 | 4
CCOc1cc2c3c(c1)C1(OCCO1)C(=O)N3C(C)(C)CC2C (configuration not stated) | -4 | 5.9* | 0 | -7 | -1 | -2
CN(Cc1ccn[nH]1)c1nc2cc3c(cc2cc1CNC1CCOC(C)(C)C1)OCO3 (configuration not stated) | 4 | -1 | 0 | 4 | nt | nt
CCC(CC)C(=O)Nc1nnc(SCC(=O)Nc2nnc(C)s2)s1 | 4 | 4.9* | 0 | 1 | -1 | 6
CCc1cccc(NC(=O)CCS(=O)(=O)c2ccc3c(c2)CC(C)N3C(=O)C2CC2)c1 (configuration not stated) | 8 | 6.2* | 0 | 12 | 1 | -6
C/C(=N\N1CCOCC1)c1c(C(F)(F)F)[nH]n(-c2nc3ccccc3s2)c1=O | 13 | -1 | 1 | -1 | nt | nt
COc1cc(CN2CCNC(=O)C2CC(=O)N(C)Cc2ccno2)cc(OC)c1 (configuration not stated) | -1 | 6.1* | 0 | 9 | 0 | -2
O=C(N/N=C/c1cccc([N+](=O)[O-])c1)c1cc(O)c(O)c(O)c1 | 15 | 5.7* | 0 | -10 | 1 | 4
O=c1[nH]c2ccc(N=Cc3cc(Cl)ccc3O)cc2[nH]1 | 7 | 2 | 0 | 1 | nt | nt
COc1cc(CN2CCN(c3ccc(F)cc3)CC2)cc(OC)c1OC | 24 | 0 | 0 | 7 | nt | nt
Cc1cc(CN(C)C(=O)CC2(c3cccc(F)c3)CC(=O)N(Cc3cccnc3)C2=O)n[nH]1 (configuration not stated) | 13 | 12* | 0 | 0 | 0 | 7
O=C(c1cnsn1)N1CCOc2ccc(C(O)CCc3ccccc3)cc2C1 (configuration not stated) | -3 | 5.3* | 0 | -9 | 0 | 1
O=C(OC1CCCCC1)c1ccc(NC(=O)c2cccs2)cc1 | 14 | -2 | 0 | 3 | nt | nt
O=C(COc1ccc(Cl)cc1Br)N/N=C/c1cc([N+](=O)[O-])ccc1O | -5 | 5.1* | 0 | -4 | 1 | 11
CCOc1cc(C(Nc2ccccn2)c2ccc3cccnc3c2O)ccc1O (configuration not stated) | 50 | 0 | -1 | -7 | nt | nt
Nc1c(S(=O)(=O)O)cc(S(=O)(=O)O)c2cccc(O)c12 | 46 | 0 | -1 | 9 | nt | nt
Cc1cccc2cc(CN(Cc3ccco3)Cc3nnnn3C(C)(C)C)c(=O)[nH]c12 | 3 | 6.2* | 0 | 2 | 0 | 2
O=C(Cn1c(=O)oc2ccccc21)NCc1cccc(F)c1 | 11 | 9.5* | 0 | -3 | 1 | 10
COc1cccc(CNC(=O)CCS(=O)(=O)c2ccc3c(c2)SCC(=O)N3)c1 | 12 | 11* | 0 | 2 | 0 | -8
COC(=O)Nc1ccc(S(=O)(=O)N2CCCC(C(=O)O)C2)cc1 (configuration not stated) | 3 | 11* | 0 | 2 | 0 | -9
CCCn1c(Cc2ccccc2)nnc1SCC(=O)NCc1ccc(OC)cc1 | -6 | -1 | 0 | 12 | nt | nt
O=C(O)CCC/C=C\C/C=C\C/C=C\C/C=C\CCCCCO | 2 | 0 | nt | nt | nt | nt
CCOC(=O)c1sc(NC(=O)c2ccccc2Br)nc1C | 5 | -2 | 0 | -9 | nt | nt
SMILES | MITF primary | GPR151 activ | FBW7 activator | TEAD-YAP inh | GPR151 confirm | GPR119 ag
COc1ccc(C(O)c2nccn2C)cc1OC (configuration not stated) | 3 | 0 | 0 | -3 | nt | nt
CCOC(=O)C1=C(C)N=c2s/c(=C\c3ccc(-c4ccccc4C(=O)O)o3)c(=O)n2C1c1ccccc1OC (configuration not stated) | 12 | 5.7* | 0 | 10 | 2 | 5
CCCS(=O)(=O)N1CC(=O)N(c2ccccc2CC)C(C)(C(=O)NC2CCCCC2)C1 (configuration not stated) | 8 | 0 | 0 | -1 | nt | nt
CC(C)CCNC(=O)c1c(O)c2cccc3c2n(c1=O)CC3 | 1 | 7.0* | 0 | -2 | 0 | -11
COc1ccc2c(c1)c(CC(=O)Nc1ccc(NC(C)=O)cc1)c(C)n2C(=O)c1ccc(Cl)cc1 | -8 | 6.2* | nt | nt | 0 | 11
O=C(Nc1nc2c(s1)C(=O)CC(C(=O)N1CCOCC1)C2)c1ccccc1 (configuration not stated) | -2 | -1 | 0 | -5 | nt | nt
CC(=O)N1CC(C)Sc2cc(S(=O)(=O)Nc3c(C)cc(C)cc3C)ccc21 (configuration not stated) | -4 | 0 | 0 | -9 | nt | nt
C=CCc1cccc(/C=C/C(=O)c2c(O)cc(C)oc2=O)c1O | -6 | 5.9* | 0 | -5 | -1 | 8
CCC(=O)N1CCCc2ccc(NS(=O)(=O)c3ccc(Cl)cc3)cc21 | 7 | 2 | 0 | 29 | nt | nt
COc1ccc(OCc2cc(C(=O)N[C@H]3CCCCNC3=O)no2)c(Cl)c1 | 1 | 5.0* | 0 | -47 | 0 | 0
CC[C@H](C)[C@@H]1NC(=O)[C@@H]2C[C@H](NC(=O)Nc3cccc(Cl)c3)CN2C1=O | -10 | 5.3* | 0 | -21 | 0 | 9
CCCCOc1cccc(OCCCN2CCN(C)CC2)c1 | -8 | 0 | 0 | 6 | nt | nt
Fc1ccc2c(c1)nc(N1CCCCC1)c1nccn12 | -5 | -1 | 0 | -10 | nt | nt
COCCNc1oc(-c2ccccc2)nc1S(=O)(=O)c1ccc(C)cc1 | 2 | 6.1* | 0 | -1 | 0 | 1
Cc1ccc(C(=O)OCC(=O)NC(=O)NCC(C)C)c(O)c1 | 13 | 0 | 0 | -2 | nt | nt
CNC(=O)CSc1nnc(COc2ccccc2OC)n1C | -8 | 0 | 0 | 2 | nt | nt
CCCCOc1ccc(-c2[nH]nc3c2C(c2cc(Br)ccc2OC(=O)N2CCOCC2)C(C#N)=C(N)O3)cc1 (configuration not stated) | -13 | 0 | 0 | 16 | nt | nt
CC1=CC(C)(C)N(C(=O)CN2C(=O)CCC2=O)c2cc(C)ccc21 | 5 | 12* | 0 | 3 | -1 | -12
COc1ccc(OC)c(NC(=O)CSc2nc3n[nH]c(C)c3c(=N)n2-c2cc(Cl)ccc2C)c1 | 7 | 12* | 0 | 0 | 0 | 0
CS(=O)(=O)c1cncnc1C1CCCN(C(=O)N2CCCC2)C1 (configuration not stated) | 6 | -1 | 0 | -11 | nt | nt
O=C(COC(=O)c1ccc([N+](=O)[O-])o1)Nc1cccc(C(F)(F)F)c1 | -1 | 0 | 0 | 4 | nt | nt
COc1cccc(Nc2nnc(-c3cc4ccc(O)cc4oc3=O)s2)c1 | 3 | 5.8* | 0 | -3 | -1 | -15
CCCCCOC(=O)C1=C(C)N(C)C(=O)NC1c1ccccc1Cl (configuration not stated) | -3 | 5.0* | 0 | 2 | 1 | 12
